Laboratory results: the supplement of paper PMC4237247

What follows are compounds tested on HeLa (assay: percent cells in S phase; higher = more S arrest). Details: 10 µM; 20 h; hit class: G1-phase inhibitor.
Procedure: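 HTS of 79,827 drug-like compounds at 10 uM. HeLa cells in 384-well plates were treated for 20 h, fixed, stained with Vybrant DyeCycle Green and scanned on an Acumen eX3 cytometer to give per-well cell cycle profiles (% cells in each phase). The plate Z' was 0.51. Only hits are listed: G1 hits >4 SD and S hits >5 SD from the mean.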

Row | SMILES | percent cells in S phase
1 | CC(C)(C)c1cc(C=C(C#N)C#N)cc(C(C)(C)C)c1O | 8.81%
2 | C[C@@H]1C[C@@H]([C@H](O)CC2CC(=O)NC(=O)C2)C(=O)[C@@H](C)C1 [Cycloheximide] | 6.83%
3 | C[C@@]12C(=O)OC(=O)[C@]1(C)[C@H]1CC[C@@H]2O1 | 8.95%
4 | C/C=C(/C)C(=O)O[C@H]1C(C)=C2[C@H]([C@@H]1OC(=O)CCCCCCC)[C@@](C)(OC(C)=O)C[C@H](OC(=O)CCC)[C@@]1(O)[C@H]2OC(=O)[C@@]1(C)O | 7.22%
5 | C/C(=C\c1ccc(Cl)cc1)[N+](=O)[O-] | 4.01%
6 | CNC1CC2OC(C)(C1OC)n1c3ccccc3c3c4c(c5c6ccccc6n2c5c31)C(=O)NC4 (centres undefined) | 5.4%
7 | C[C@@H]1O[C@@H](O[C@H]2C[C@@H](O)[C@]3(CO)[C@H]4[C@H](O)C[C@]5(C)[C@@H](C6=CC(=O)OC6)CC[C@]5(O)[C@@H]4CC[C@]3(O)C2)[C@H](O)[C@H](O)[C@H]1O | 15%
8 | O=[N+]([O-])c1ccc(NCCO)c2ncccc12 | 4.86%
9 | CNc1ccc2oc(C[C@H]3O[C@@]4(CC[C@H]3C)O[C@H]([C@H](C)C(=O)c3ccc[nH]3)[C@H](C)C[C@H]4C)nc2c1C(=O)O | 6.33%
